Many of the other results were omitted from the sample, so hits are more common in it than they were.
Pf Dd2 growth: qHTS Primary assay for Inhibitors of Plasmodium falciparum Dd2 growth in vitro; P. falciparum Dd2 growth, SYBR Green, 72 h; Potency, µM (titrated, usually from 28.9 µM), for inactives: at the highest dose activity, negative = inhibition, actives largely listed as inhibitors; 120,000 tested, 4.3% active; active = well fitted inhibition curve with a large enough effect;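 note: plate controls were DMSO vehicle for no effect and reference drug for full effect; nearly all actives have a fitted effect of over 65% in size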
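Infected erythrocytes (Dd2, 0.3% parasitemia, 2.5% hematocrit final) are added to compound in RPMI-1640/Albumax II medium, grown 72 h at 37C in low oxygen, then lysed with saponin/Triton-X containing SYBR Green and read by fluorescence.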
Starred values were filed as active, the others as inactive; i = inactive; [ ] = dose if it differs, or a comment. Potency is the fitted concentration of half-maximal effect.

SMILES | Pf Dd2 growth
O=C(NCc1cc(F)ccc1F)C1Cn2cccc2C(=O)N1Cc1ccccc1 (stereo not drawn) | -12%
CNC(=O)c1[nH]nc2c1C(c1c(C)nc3ccc(Cl)cn13)CC(=O)N2 (stereo not drawn) | -3%
O=C(Nc1ccc(-c2cc(C(F)(F)F)nn2-c2ccccc2)cc1)c1cccc(F)c1 | 11µM*
Cc1cccc2sc(N(Cc3cccnc3)C(=O)CCc3ccccc3)nc12 | 4µM*
COc1ccc(C)cc1Nc1c2c(nc3ccccc13)CCC2 | 13µM*
COc1cc(NC(=O)N2c3ccccc3CC2c2nc(C3CC3)no2)cc(OC)c1 (stereo not drawn) | i[5.79 µM]
O=C(Cn1ccn2nc(-c3ccc(F)cc3)c(CO)c2c1=O)Nc1cc(F)ccc1F | -9%
CC(=O)Nc1cccc(NC(=O)CC[C@H]2NC(=O)c3ccccc3NC2=O)c1 | -4%
COc1ccc(NC(=O)c2nc(S(C)(=O)=O)ncc2N(Cc2ccc(C)cc2)Cc2ccco2)cc1Cl | 10µM*
COc1ccccc1N1CCN(CC(O)COc2ccc(C)cc2C(C)(C)C)CC1 (stereo not drawn) | 8.9µM*
COCCN1CC(Cc2ncccc2C(=O)N2CCCCC2)CC1=O (stereo not drawn) | 15%
COc1ccccc1CC(=O)NC1CCN(c2cc(C(F)(F)F)ncn2)CC1 | 34%
N#Cc1cccc(C(=O)N2CCOCCNC(=O)CC2)c1 | 14%
O=C(CCNc1c(-c2cccc(F)c2)nc2cnccn12)NCc1ccc(Cl)cc1 | -3%
O=C(Nc1cccc(C(F)(F)F)c1)OC[C@H]1C[C@@H]2CCN1C[C@@H]2c1cc(C2CCCC2)nc(-c2ccncc2)n1 | 2.5µM*
CS(=O)(=O)N1CCC(CC(=O)N2CCCC2)C1 (stereo not drawn) | -9%
COc1ccc(CN2CC3(CCN(S(=O)(=O)C(C)C)CC3)C2=O)cc1 | -20%
COCCCNc1ncnc2c1CN(C1CCNC1)C(=O)CN2C (stereo not drawn) | 7%
CCc1c(CN2CCN(c3cccc(C)c3)C(C)C2)csc1C (stereo not drawn) | 0%
O=C(CCS(=O)(=O)c1ccccc1)N(Cc1cccnc1)c1nc2ccc(Cl)cc2s1 | 46%
COc1ccc(CC(=O)N2CC(=O)Nc3ccc(Br)cc3C2c2ccc(F)cc2)cc1 (stereo not drawn) | -18%
O=C(COc1ccccc1)Nc1ccc(-c2nnc3n2CCCC3)cc1 | 10µM*
COc1ccc(C(=O)NC[C@H]2C[C@@H]3CCN2C[C@@H]3c2cc(-c3ccc(F)cc3)nn2C)cc1 | i
COc1ccccc1CC(=O)Nc1ccc2c(N3CCCCC3)ncnc2c1 | 14µM*
COc1ccc(CC(=O)N2CCC(c3n[nH]c(=O)n3-c3ccc(C)cc3)CC2)cc1Cl | -21%
SMILES | Pf Dd2 growth
Cc1ncc(C(=O)N(C)CC2CCCN(CCc3ccc(Cl)cc3)C2)c(=O)[nH]1 (stereo not drawn) | -8%
COc1ccc(NC(=O)OC[C@H]2C[C@@H]3CCN2C[C@@H]3c2cc(-c3ccccc3OC)nn2C)cc1 | -26%
COc1ccc(C(=O)N[C@@H]2CCC[C@@H]2C(=O)Nc2cc(F)ccc2C)cn1 | 11%
N#Cc1cccc(C(=O)NCc2nnc3ccc(-c4ccc(F)cc4)nn23)c1 | i
COc1ccc(S(=O)(=O)NC[C@H]2C[C@@H]3CCN2C[C@@H]3CN2CCCCC2)cc1 | i
CCC(CC)c1cc([C@H]2CN3CC[C@H]2C[C@@H]3COC(=O)Nc2ccccc2)nc(-c2ccncc2)n1 | -13%
O=C1CO[C@H]2CCN(Cc3ccccc3)CC[C@@H]2N1CCc1cccnc1 | -11%[44.1 µM]
O=C(NC1CCN(c2cc(-c3cccs3)[nH]n2)CC1)c1ccc(F)c(Cl)c1 | i
Cc1ccc(C(=O)NC2CCN(c3cnn(C)c(=O)c3)CC2)cc1C | -5%
Cc1nc(-c2cccs2)cc([C@H]2CN3CC[C@H]2C[C@@H]3CNC(=O)N2CCOCC2)n1 | i
Cc1ccc(C2NC(=O)N(CC(=O)Nc3ccc(F)cc3)C3=C2C(=O)OC3)cc1 (stereo not drawn) | i
C[S+](=O)([O-])Nc1cccc(Nc2cnc3ccc(-c4cccc(CO)c4)nn23)c1 | -2%[44.1 µM]
CC(C)(C)c1ccc(C(=O)N(Cc2ccc(F)cc2)Cc2ccco2)cc1 | -14%
COC(=O)C1=C(C)N=C2SC=C(CC(=O)N3CCCCC3)N2C1c1ccc(Cl)cc1 (stereo not drawn) | -15%
CCCOc1ccc(CN2C[C@@H]3C(=O)N(C)C(=O)[C@@H]3C2)cc1OC | 20%
O=C(CC1CCN(C(=O)c2cccc(F)c2)C1)NCc1ccccc1 (stereo not drawn) | -3%
COc1ccccc1N1CCN(CC(O)COc2ccc(Cl)c(C)c2)CC1 (stereo not drawn) | 56%
COc1ccc(C(=O)N2CCC[C@H](n3c(=O)n(CC4CC4)c4cccnc43)C2)cc1F | 13µM*
CCN(CC)C(=O)[C@@H]1CCC[C@@H](NC(=O)c2ccc3c(c2)OCO3)CN(C)C(=O)C1 | 34%[44.1 µM]
O=C(O)C1=NOC2CN(Cc3ccc(F)c(F)c3F)CC12 (stereo not drawn) | 10%[44.1 µM]
COCCn1c(=O)n([C@H]2CCCN(C(=O)c3cc(F)ccc3F)C2)c2ncccc21 | 4%
COc1ccc(CNC(=O)[C@H]2CCC[C@H]2NC(=O)c2ccc(OC)nc2)cc1 | -11%
O=C(CCC1CCCN(S(=O)(=O)c2ccccc2F)C1)NCCN1CCCC1 (stereo not drawn) | -1%
COc1ccccc1NC(=O)NCc1cccn1Cc1ccccc1 | 0%
O=C1NC2(CCN(Cc3ccccc3)C2)Oc2ccccc21 (stereo not drawn) | i
SMILES | Pf Dd2 growth
Cc1ccc(C)c(CN2C(=O)CSc3ccc(C(=O)NCc4ccccc4)cc32)c1 | -14%
CCC(CC)c1cc([C@H]2CN3CC[C@H]2C[C@@H]3CNC2CCN(C)CC2)nc(-c2ccncc2)n1 | 1.4µM*
COc1ccc(OC)c(CN2CCNc3cnc(Nc4cccnc4)cc3C2)c1 | i
Cc1ccc(C)c(N2CCN(Cc3csc(C)c3C)CC2)c1 | i
O=C(Cc1ccccc1)NCC1CN(C(=O)Cc2cccc(Oc3ccccc3)c2)CC12CN(c1ccccc1)C2 (stereo not drawn) | -14%
CS(=O)(=O)CCNC(=O)C1CCCN(C2CCN(Cc3cccnc3)CC2)C1 (stereo not drawn) | 19%
COc1ccc(CCNC(=O)c2ccc(-n3c(C)cc4c3CCC(C)C4)cc2)cc1OC (stereo not drawn) | 161%[5.79 µM]
CCc1ccc(NC(=O)COc2cccc(-c3nnc4n3CCCC4)c2)cc1 | 5µM*
Cc1nc2n(c1C(=O)Nc1nccs1)CCC(Nc1ccccc1)C2 (stereo not drawn) | i
CCS(=O)(=O)c1ncc(N(Cc2ccccc2)Cc2ccco2)c(C(=O)Nc2ccccc2C)n1 | -16%
O=C(CCc1cccc(F)c1)N1CCC(C(=O)O)(n2cccn2)CC1 | -7%
Cc1cnc(C2CCN(S(C)(=O)=O)C2)n1C(C)C (stereo not drawn) | -1%
CC1=C[C@@H](CNS(=O)(=O)c2ccccc2)[C@H](C(C)C)C[C@H]1CC(=O)NCc1ccc(C#N)cc1 | 4.5µM*
COCCCNC(=O)c1ccc2c(c1)N(Cc1ccccc1)C(=O)c1ccccc1S2 | -15%
CN(Cc1ccccn1)Cc1ccccc1C(F)(F)F | -17%[44.1 µM]
CN(C)c1ccc(C(=O)N2CCN(S(C)(=O)=O)[C@H](C(=O)N[C@@H](CC3CCCCC3)C(N)=O)C2)cc1 | i
Cc1cccc(NS(=O)(=O)c2ccc3[nH]c(=O)ccc3c2)c1C | 8.9µM*
Cc1onc(C(=O)NC2CCc3n[nH]c(=O)n3CC2)c1COc1ccccc1 (stereo not drawn) | -13%
CSc1ccc(NC(=O)C2CCN(c3ncccn3)CC2)cc1 | i
